From the supplement of paper PMC10849652
Targets with a hit are over-represented here; the source holds about 7,900 in all. About 0.6% of all pairs of compound and target were hits. Values without a mark were called inactive.

Experiments:
Experiment in all cases: log2 fold change, soluble protein after heating vs DMSO (PISA); higher = thermal stabilisation; K562 cells, 10 uM, 30 min; active = over 0.2 and 3.5 SD of the protein, either way, in both replicates (recomputed)
[1] = compound: CS(=O)(=O)c1ccc(-c2cnc(N)c(C(=O)Nc3ccccc3)n2)cc1
Method in brief: (§1)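 K562 cells at 2×10^6 cells/mL were treated with 10 μM compound for 30 min. Aliquots were heated for 3 min across 48°C-58°C, pooled, and extracted in PBS with 0.5% NP-40 at 4°C; soluble protein was the supernatant after 21,000xg for 90 min. Soluble protein was quantified by TMTpro 16plex LC-MS/MS with channel sums equalised, and reported as log2 fold change in thermal stability against DMSO controls, with values from duplicates.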

crizotinib = compound: C[C@@H](Oc1cc(-c2cnn(C3CCNCC3)c2)cnc1N)c1c(Cl)ccc(F)c1Cl [crizotinib]
Method in brief: as §1

[2] = compound: C[C@@H]1COCCN1C2=NC(=NC(=C2)C3(CC3)S(=O)(=O)C)C4=C5C=CNC5=CC=C4
Method in brief: as §1

[3] = compound: C[C@H](C1=CC=C(C=C1)C(=O)NC2=C3C=CNC3=NC=C2)N
Method in brief: as §1

duvelisib = compound: C[C@H](Nc1ncnc2nc[nH]c12)c1cc2cccc(Cl)c2c(=O)n1-c1ccccc1 [duvelisib]
Method in brief: as §1

gandotinib = compound: Cc1cc(Nc2cc(CN3CCOCC3)c3nc(C)c(Cc4ccc(Cl)cc4F)n3n2)n[nH]1 [gandotinib]
Method in brief: as §1

tozasertib = compound: Cc1cc(Nc2cc(N3CCN(C)CC3)nc(Sc3ccc(NC(=O)C4CC4)cc3)n2)n[nH]1 [tozasertib]
Method in brief: as §1

[4] = compound: Cc1cc(SCc2sc(-c3ccc(C(F)(F)F)cc3)nc2C)ccc1OCC(=O)O
Method in brief: as §1

doramapimod = compound: Cc1ccc(-n2nc(C(C)(C)C)cc2NC(=O)Nc2ccc(OCCN3CCOCC3)c3ccccc23)cc1 [doramapimod]
Method in brief: as §1

ispinesib = compound: Cc1ccc(C(=O)N(CCCN)[C@@H](c2nc3cc(Cl)ccc3c(=O)n2Cc2ccccc2)C(C)C)cc1 [ispinesib]
Method in brief: as §1

Chain of UniProt Q9BZH6 (Q9BZH6 whole entry, looked up): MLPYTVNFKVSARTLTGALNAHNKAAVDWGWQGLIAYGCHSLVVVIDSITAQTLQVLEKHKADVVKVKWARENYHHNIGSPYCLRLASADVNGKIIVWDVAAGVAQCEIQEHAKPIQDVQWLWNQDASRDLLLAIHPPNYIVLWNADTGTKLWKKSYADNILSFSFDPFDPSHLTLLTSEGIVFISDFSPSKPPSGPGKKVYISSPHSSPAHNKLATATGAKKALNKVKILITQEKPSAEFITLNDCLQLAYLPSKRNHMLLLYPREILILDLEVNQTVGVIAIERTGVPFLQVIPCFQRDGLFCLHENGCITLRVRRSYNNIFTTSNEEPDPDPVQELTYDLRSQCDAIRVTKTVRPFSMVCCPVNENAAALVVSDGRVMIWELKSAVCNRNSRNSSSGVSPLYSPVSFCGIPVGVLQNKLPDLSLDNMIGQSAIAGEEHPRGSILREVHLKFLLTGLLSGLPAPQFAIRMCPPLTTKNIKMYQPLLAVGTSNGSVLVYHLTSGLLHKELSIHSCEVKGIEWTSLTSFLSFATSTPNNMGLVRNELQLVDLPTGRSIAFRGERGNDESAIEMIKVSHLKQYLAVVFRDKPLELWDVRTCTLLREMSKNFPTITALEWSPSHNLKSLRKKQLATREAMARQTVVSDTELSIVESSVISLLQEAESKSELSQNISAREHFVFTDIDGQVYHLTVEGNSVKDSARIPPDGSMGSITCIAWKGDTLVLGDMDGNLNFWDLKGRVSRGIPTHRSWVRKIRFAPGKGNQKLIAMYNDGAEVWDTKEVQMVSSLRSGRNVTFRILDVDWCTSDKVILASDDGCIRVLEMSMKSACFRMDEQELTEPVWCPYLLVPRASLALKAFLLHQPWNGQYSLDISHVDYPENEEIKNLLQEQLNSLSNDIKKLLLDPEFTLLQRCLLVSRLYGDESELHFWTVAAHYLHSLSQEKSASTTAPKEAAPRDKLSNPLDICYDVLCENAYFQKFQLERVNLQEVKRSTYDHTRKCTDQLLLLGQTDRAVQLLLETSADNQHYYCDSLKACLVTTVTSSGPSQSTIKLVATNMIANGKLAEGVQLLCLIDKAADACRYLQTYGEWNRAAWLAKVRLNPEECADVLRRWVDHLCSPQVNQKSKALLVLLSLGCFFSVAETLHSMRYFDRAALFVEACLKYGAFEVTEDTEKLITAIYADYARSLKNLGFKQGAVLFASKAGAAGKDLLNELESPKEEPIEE
Chain of UniProt Q9BV38 (Q9BV38 whole entry, looked up): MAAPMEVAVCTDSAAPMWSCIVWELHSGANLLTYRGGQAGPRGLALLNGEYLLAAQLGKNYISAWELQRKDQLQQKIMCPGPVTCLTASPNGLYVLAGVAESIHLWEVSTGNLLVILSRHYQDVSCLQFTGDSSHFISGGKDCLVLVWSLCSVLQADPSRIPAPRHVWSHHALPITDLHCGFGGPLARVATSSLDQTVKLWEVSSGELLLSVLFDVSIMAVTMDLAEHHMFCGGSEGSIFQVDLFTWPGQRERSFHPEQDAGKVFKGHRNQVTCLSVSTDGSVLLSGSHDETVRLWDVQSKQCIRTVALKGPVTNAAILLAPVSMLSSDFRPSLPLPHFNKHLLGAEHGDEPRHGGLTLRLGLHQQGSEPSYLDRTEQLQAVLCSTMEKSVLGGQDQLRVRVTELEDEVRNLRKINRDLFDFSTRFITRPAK
Chain of UniProt Q8NCE0 (Q8NCE0 whole entry, looked up): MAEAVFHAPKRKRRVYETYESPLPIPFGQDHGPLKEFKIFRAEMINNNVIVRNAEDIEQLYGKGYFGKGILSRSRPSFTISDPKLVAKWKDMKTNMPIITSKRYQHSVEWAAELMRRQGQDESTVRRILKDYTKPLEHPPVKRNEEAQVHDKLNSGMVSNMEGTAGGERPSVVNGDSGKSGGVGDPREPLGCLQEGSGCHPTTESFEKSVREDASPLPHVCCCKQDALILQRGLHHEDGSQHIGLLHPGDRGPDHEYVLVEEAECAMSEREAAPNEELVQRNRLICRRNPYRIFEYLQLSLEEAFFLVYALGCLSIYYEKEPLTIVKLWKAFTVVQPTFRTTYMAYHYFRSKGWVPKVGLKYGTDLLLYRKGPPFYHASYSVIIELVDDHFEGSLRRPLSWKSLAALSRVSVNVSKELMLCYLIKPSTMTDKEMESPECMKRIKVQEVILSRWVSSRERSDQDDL
Chain of UniProt Q9UID3 (Q9UID3 whole entry, looked up): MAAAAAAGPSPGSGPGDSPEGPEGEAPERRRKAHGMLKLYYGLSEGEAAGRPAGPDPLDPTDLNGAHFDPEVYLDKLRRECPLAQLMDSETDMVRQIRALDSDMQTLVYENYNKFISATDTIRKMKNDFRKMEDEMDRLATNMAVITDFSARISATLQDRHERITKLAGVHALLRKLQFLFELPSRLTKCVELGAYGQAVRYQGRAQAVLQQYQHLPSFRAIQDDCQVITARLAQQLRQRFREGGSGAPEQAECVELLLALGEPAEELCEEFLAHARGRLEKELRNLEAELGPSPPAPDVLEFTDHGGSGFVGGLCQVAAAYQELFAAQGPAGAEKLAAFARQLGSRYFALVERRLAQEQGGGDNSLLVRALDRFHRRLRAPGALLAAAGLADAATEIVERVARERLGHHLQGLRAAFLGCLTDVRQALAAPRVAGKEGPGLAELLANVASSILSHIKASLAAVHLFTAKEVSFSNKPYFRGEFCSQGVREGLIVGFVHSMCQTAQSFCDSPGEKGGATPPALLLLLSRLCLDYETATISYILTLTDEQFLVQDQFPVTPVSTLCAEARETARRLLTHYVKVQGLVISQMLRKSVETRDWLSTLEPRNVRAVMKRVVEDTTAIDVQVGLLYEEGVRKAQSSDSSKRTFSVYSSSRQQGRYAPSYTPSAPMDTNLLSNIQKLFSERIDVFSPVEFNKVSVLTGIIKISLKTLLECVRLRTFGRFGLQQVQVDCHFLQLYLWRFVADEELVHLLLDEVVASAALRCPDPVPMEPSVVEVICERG
Chain of UniProt Q99816 (Q99816 whole entry, looked up): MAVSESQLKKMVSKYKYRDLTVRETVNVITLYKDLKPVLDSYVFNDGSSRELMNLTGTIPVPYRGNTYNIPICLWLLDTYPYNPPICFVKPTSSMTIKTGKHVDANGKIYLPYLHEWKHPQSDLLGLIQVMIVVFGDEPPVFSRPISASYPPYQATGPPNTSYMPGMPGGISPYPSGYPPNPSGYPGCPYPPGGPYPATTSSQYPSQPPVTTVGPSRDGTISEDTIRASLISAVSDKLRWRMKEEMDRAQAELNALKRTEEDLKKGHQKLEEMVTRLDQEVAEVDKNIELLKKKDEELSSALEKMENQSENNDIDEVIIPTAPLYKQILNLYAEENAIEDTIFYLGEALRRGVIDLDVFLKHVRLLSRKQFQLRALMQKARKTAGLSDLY
Chain of UniProt Q9Y2I8 (Q9Y2I8 whole entry, looked up): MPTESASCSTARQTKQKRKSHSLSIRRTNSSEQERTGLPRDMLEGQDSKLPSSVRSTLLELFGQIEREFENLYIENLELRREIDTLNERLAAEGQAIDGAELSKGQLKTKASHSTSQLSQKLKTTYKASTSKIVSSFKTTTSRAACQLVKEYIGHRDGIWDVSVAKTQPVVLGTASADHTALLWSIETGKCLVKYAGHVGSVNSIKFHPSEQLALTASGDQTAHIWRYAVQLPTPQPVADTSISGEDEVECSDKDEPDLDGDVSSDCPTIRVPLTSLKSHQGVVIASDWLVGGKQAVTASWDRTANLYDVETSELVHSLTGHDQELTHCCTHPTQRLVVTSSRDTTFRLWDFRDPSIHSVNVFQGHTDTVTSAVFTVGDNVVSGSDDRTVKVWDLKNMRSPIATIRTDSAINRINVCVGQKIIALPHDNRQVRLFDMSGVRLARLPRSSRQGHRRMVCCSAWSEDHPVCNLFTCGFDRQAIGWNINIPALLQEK
Chain of UniProt P57081 (P57081 whole entry, looked up): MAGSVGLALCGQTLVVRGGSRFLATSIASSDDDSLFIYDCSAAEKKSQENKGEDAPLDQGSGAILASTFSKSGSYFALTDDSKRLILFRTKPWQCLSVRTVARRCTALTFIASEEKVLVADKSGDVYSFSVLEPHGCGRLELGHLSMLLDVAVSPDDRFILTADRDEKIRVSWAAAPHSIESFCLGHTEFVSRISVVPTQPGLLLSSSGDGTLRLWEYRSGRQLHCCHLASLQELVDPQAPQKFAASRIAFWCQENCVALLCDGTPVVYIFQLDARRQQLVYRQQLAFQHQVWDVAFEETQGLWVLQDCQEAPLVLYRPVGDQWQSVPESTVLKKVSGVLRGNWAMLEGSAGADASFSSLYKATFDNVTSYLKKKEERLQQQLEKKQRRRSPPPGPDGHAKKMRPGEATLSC
Chain of UniProt Q9NUM4 (Q9NUM4 whole entry, looked up): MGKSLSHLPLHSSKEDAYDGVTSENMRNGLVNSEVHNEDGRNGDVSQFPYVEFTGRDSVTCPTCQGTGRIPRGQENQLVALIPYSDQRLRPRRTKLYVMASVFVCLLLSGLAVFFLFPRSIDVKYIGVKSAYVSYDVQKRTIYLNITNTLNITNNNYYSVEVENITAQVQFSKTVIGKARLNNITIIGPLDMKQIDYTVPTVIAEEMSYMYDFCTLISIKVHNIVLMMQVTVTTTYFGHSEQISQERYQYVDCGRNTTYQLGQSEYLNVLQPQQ
Chain of UniProt A0PJW6 (A0PJW6 whole entry, looked up): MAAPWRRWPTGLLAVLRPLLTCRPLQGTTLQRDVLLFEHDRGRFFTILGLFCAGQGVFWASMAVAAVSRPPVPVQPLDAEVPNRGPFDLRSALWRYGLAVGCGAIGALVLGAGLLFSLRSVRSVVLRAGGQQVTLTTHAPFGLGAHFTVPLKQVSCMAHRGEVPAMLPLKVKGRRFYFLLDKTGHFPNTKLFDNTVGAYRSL
Chain of UniProt Q9BUB7 (Q9BUB7 whole entry, looked up): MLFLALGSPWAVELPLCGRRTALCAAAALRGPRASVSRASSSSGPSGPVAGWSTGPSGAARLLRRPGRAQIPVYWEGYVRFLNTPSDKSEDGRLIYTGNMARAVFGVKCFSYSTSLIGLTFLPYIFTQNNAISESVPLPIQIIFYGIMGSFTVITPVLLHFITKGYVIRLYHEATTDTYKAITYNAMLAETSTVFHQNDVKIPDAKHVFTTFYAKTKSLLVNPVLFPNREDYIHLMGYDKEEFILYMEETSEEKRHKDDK

Target | log2 fold change [1] | log2 fold change (crizotinib) | log2 fold change [2] | log2 fold change [3] | log2 fold change (duvelisib) | log2 fold change (gandotinib) | log2 fold change (tozasertib) | log2 fold change [4] | log2 fold change (doramapimod) | log2 fold change (ispinesib)
UPF3B (UniProt Q9BZI7) | 0 | 0.091 | -0.63 | 0.542 | -0.125 | 0.452 | 0.071 | 0.064 | 0.295 | -0.222
UXT isoform 2 (UniProt Q9UBK9) | 0.063 | 0.056 | 0.184 | 0.006 | 0.017 | 0.255 | 0.021 | -0.034 | 0.017 | -0.035
WDR46 (UniProt O15213) | -0.05 | 0.008 | -0.731 | 0.445 | -0.199 | 0.27 | 0.068 | 0.032 | 0.142 | -0.081
TMEM164 (UniProt Q5U3C3) | 0 | -0.036 | 0.139 | 0.05 | 0.601 (active) | -0.204 | 0.031 | 0.027 | 0.091 | 
WDR37 isoform 2 (UniProt Q9Y2I8) | 0.026 | 0 | 0.041 | 0.11 | -0.113 | 0.069 | 0.055 | 0.15 | 0.02 | 0.055
TMEM223 (UniProt A0PJW6) | -0.008 | -0.045 | 0.038 | 0.002 | 0.043 | -0.14 | 0.061 | 0 | 0.015 | -0.254 (active)
XRCC5 (UniProt P13010) | 0.037 | -0.086 | 0.047 | 0.077 | -0.017 | -0.001 | 0.177 | 0.179 | 0.064 | -0.16
VPS16 (UniProt Q9H269) | 0.035 | -0.105 | -0.09 | 0.08 | 0.023 | -0.163 | 0.033 | 0.092 | 0.085 | -0.239
WDR18 (UniProt Q9BV38) | -0.023 | -0.008 | -0.022 | -0.102 | -0.012 | -0.021 | 0.022 | -0.009 | 0.026 | 0.027
WDR4 (UniProt P57081) | 0.085 | -0.038 | -0.024 | -0.121 | 0.014 | 0.049 | -0.007 | 0.017 | 0.023 | 0.075
VPS33A (UniProt Q96AX1) | -0.031 | -0.218 | 0.014 | 0.043 | 0.029 | -0.091 | 0.036 | 0.049 | -0.017 | -0.154
TUT4 (UniProt Q5TAX3) | 0.069 | 0.075 | -0.286 | 0.095 | 0.166 | 0.024 | 0.044 | 0.195 | -0.003 | -0.124
UHRF1BP1 (UniProt Q6BDS2) | 0.003 | 0.086 | 0.001 | -0.009 | 0.124 | -0.004 | -0.014 | -0.014 | 0.014 | 0.12
WARS1 (UniProt G3V3P2) | -0.07 |  |  |  |  |  |  |  |  | 
TSG101 (UniProt Q99816) | 0.035 | -0.094 | 0.082 | -0.054 | 0.019 | -0.024 | 0.032 | 0.018 | 0.009 | -0.037
XPO5 (UniProt Q9HAV4) | -0.008 | -0.052 | 0.021 | -0.026 | 0.007 | -0.192 | 0.03 | 0.064 | -0.043 | -0.079
WDR11 (UniProt Q9BZH6) | -0.064 | -0.007 | 0.111 | 0.059 | 0.029 | -0.291 | -0.049 | -0.051 | 0.056 | -0.133
TMEM106B (UniProt Q9NUM4) | -0.024 | -0.382 (active) | 0.389 | -0.054 | 0.03 | -0.021 | -0.073 | 0 | 0.014 | 
UBE4A isoform 2 (UniProt Q14139) | 0.036 | -0.275 | 0.069 | 0.29 (active) | 0.006 | -0.076 | 0.037 | 0.117 | -0.023 | -0.172
TRMT61A (UniProt Q96FX7) | -0.017 | -0.046 | -0.201 | 0.168 | -0.004 | 0.168 | -0.016 | 0.106 | 0.011 | -0.093
TNNC2 (UniProt P02585) | -0.004 | 0.06 | 0.04 | -0.005 | 0.072 | 0.078 | -1.1 (active) | -0.059 | -0.014 | 0.022
XPOT (UniProt O43592) | 0.009 | -0.123 | 0.024 | -0.001 | 0.005 | -0.177 | 0.15 | 0.068 | -0.011 | -0.12
TMEM70 (UniProt Q9BUB7) | 0.025 | -0.096 | 0.035 | 0.002 | -0.016 | -0.08 | -0.016 | 0.087 | -0.017 | -0.243
TMEM263 (UniProt Q8WUH6) | 0.03 | -0.717 (active) | -0.029 | 0.018 | -0.007 | -0.385 | -0.019 | 0.046 | -0.075 | -0.936 (active)
UBE3D (UniProt Q7Z6J8) | 0.002 | 0.053 | 0.128 | -0.067 | 0.016 | -0.147 | 0.076 | -0.052 | -0.01 | -0.024
TMEM208 (UniProt Q9BTX3) | -0.09 | -0.119 | 0.134 | -0.004 | -0.039 | 0.086 | -0.035 | 0.076 | 0.019 | -0.243
USP48 (UniProt Q86UV5) | 0.015 |  |  |  |  |  |  |  |  | 
VPS51 (UniProt Q9UID3) | -0.009 | -0.096 | -0.003 | 0.05 | 0.006 | -0.04 | 0.033 | 0.079 | 0.008 | -0.115
TSEN2 (UniProt Q8NCE0) | -0.198 | 0.052 | 0.014 | 0 | 0.049 | -0.127 | -0.048 | 0.056 | -0.057 | -0.074
